Reference: the supplement of paper PMC12669032
Unmarked numbers belong to inactive results.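 How the source made its calls: active = AUC reduced over 20% with Padj below 0.05 in at least 2 of 3 replicates; inactive = otherwise.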

test system: Coprococcus comes; experiment: growth AUC relative to DMSO control (median of replicates) (fraction); higher = more growth (less inhibition), active = hit call of the paper; settings: 20 µM; 24 h
How it was run: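 Starting at OD600 0.05, gut bacterial monocultures in mGAM were grown anaerobically at 37 °C with 20 µM compound (1% DMSO) under pierced gas-permeable seals. OD600 was read every hour for 24 h, and the lowest OD of each curve was set to 0. Area under the growth curve was normalised to the plate median of solvent-only wells, or to row and column medians on the industrial chemical plate, and the median of three biological replicates grown on separate days is given.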

Row | Compound | growth AUC
1 | COP(N)(=O)SC (stereo not given) | 1.08
2 | COc1cc(OC)n2nc(S(=O)(=O)Nc3c(Cl)ccc(C)c3Cl)nc2n1 | 1.02
3 | CC(C)N(C(=O)SCC(Cl)=C(Cl)Cl)C(C)C | 0.981
4 | O=S(=O)(c1ccc(O)cc1)c1ccc(O)cc1 | 0.974
5 | CN(C)NC(=O)CCC(=O)O | 0.998
6 | CCN(CC)c1nc(C)cc(OP(=S)(OC)OC)n1 | 0.982
7 | Clc1cccc(Cl)c1Cl | 1.01
8 | CCN(CC)C(=S)[S-].O.O.O.[Na+] | 0.964
9 | C#CCC1=C(C)C(OC(=O)C2C(C=C(C)C)C2(C)C)CC1=O (stereo not given) | 0.997
10 | CCOc1ccccc1OS(=O)(=O)NC(=O)Nc1nc(OC)cc(OC)n1 | 1.01
11 | CNC(=O)Oc1cc(C)cc(C(C)C)c1 | 1.01
12 | CCCCN(CC)c1c([N+](=O)[O-])cc(C(F)(F)F)cc1[N+](=O)[O-] | 1.03
13 | O=C(O)CCl | 0.98
14 | CC[C@H](C)[C@H]1O[C@]2(C=C[C@@H]1C)C[C@@H]1C[C@@H](C/C=C(\C)[C@@H](O[C@H]3C[C@H](OC)[C@@H](O[C@H]4C[C@H](OC)[C@@H](NC)[C@H](C)O4)[C@H](C)O3)[C@@H](C)/C=C/C=C3\CO[C@@H]4[C@H](O)C(C)=C[C@@H](C(=O)O1)[C@]34O)O2.O=C(O)c1ccccc1 | 0.156 (active)
15 | CON(C)C(=O)Nc1ccc(Cl)c(Cl)c1 | 1
